In the supplement of paper PMC9433436:
± gives the standard deviation of the averaged measurements. In all, about 4,100 sequences were measured (“relative kcat/Km (krel) vs genomic leader AAAGAU”: median about 1.7, highest 2% from about 6.5 on). This excerpt belongs to a sample that is enriched for the highest values.

Molecular target: T1, E. coli RNase P holoenzyme (M1 P RNA + rnpA protein) (UniProt P0A7Y8)
T1 sequence: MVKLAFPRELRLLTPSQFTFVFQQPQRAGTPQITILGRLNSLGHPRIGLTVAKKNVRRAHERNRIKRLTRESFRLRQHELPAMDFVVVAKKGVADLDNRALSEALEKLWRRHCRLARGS
Experiment: relative kcat/Km (krel) vs genomic leader AAAGAU (relative (reference leader = 1)); higher = faster RNase P cleavage
Method: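 HTS-Kin: a pool of ptRNA-Met (21C construct) with all 4096 combinations of 5' leader nucleotides N(-6) to N(-1) was processed in vitro by E. coli RNase P (P RNA + rnpA/C5 protein) under multiple-turnover conditions at 37 C, pH 8, 17.5 mM MgCl2. Residual substrate was Illumina-sequenced at several fractions reacted, and relative kcat/Km (krel) was computed by internal competition kinetics, calibrated to the genomic leader (AAAGAU = 1). The listed hexamer is the varied N(-6)..N(-1) leader (DNA letters), and it sits between a fixed 5' stem-loop flank (GCAUGCACGAAAGUGCGUGCUAUGAA) and the mature tRNA-Met starting GGCUACGUAGCUCAGUUGG. Two technical replicates are averaged.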

[1] = fraction of substrate reacted: ~9-10% (9.79% repeat 1, 9.1% repeat 2)
[2] = fraction of substrate reacted: ~13-16% (15.68% repeat 1, 13.17% repeat 2)
[3] = fraction of substrate reacted: ~26-29% (28.66% repeat 1, 26.4% repeat 2)

Sequence	relative kcat/Km [1]	relative kcat/Km [2]	relative kcat/Km [3]
TTCCCT	3.18 ± 0.59	4.37 ± 1.1	6.18 ± 2.6
TACGAA	2.87 ± 0.059	5.68 ± 1	8.44 ± 3.8
GTTTAC	3.75 ± 0.76	4.65 ± 0.88	7.14 ± 3
TTCCGG	1.74 ± 1.5	0.738 ± 0.38	1.68 ± 0.19
CACGTA	1.91 ± 1.1	2.23 ± 0.31	3.56 ± 1.4
CTAGAT		1.15 ± 0.17	1.83 ± 0.17
TTCTGC	4.12 ± 0.25	5.95 ± 2.2	8.28 ± 3.5
ACCTAT	3.74 ± 1.7	4.66 ± 0.24	6.39 ± 2.5
TCCTCA	3.22 ± 0.45	4.2 ± 0.86	6.64 ± 2.4
TGAGAC	2.71 ± 1.3	2.56 ± 0.093	4.48 ± 1.3
TTTGGG			1.56 ± 1.5
TCCTGT			2.18 ± 1.6
ATCTTG		1.15 ± 0.053	2.716 ± 0.019
ATCCAA	3.15 ± 0.43	4.2 ± 1.2	6.3 ± 2.3
TACGCG	1.87 ± 1.1	1.66 ± 0.44	3.13 ± 0.89
ACCTCC	3.29 ± 2.2	3.3 ± 0.22	4.3 ± 0.6
TTTCAT	4.15 ± 1.4	5.11 ± 0.89	7.53 ± 3.4
ATCCCA	2.69 ± 1.7	2.52 ± 0.24	3.52 ± 0.92
ACCCAC	3.6 ± 1.7	3.71 ± 0.7	5.48 ± 1.8
GACGCT	2.24 ± 0.19	2.17 ± 0.8	3.11 ± 1.4
ATCTCA	3.67 ± 2	4.25 ± 0.21	6.06 ± 2.4
CCCAAC	2.26 ± 0.55	2.15 ± 0.29	3.75 ± 1.1
GCTATG			1.51 ± 0.12
GCTTTC	2.29 ± 2.1	1.88 ± 0.58	2.09 ± 0.45
GACATC	3.66 ± 0.77	3.95 ± 1.1	5.9 ± 2.2

Sequence	relative kcat/Km [1]	relative kcat/Km [2]	relative kcat/Km [3]
AACTAT	3.41 ± 0.78	4.44 ± 0.83	6.43 ± 3.1
TACATT	3.85 ± 1.4	5.11 ± 0.79	7.56 ± 3.7
ATCAAA	3.96 ± 1.9	5.34 ± 0.78	7.44 ± 3.2
TCATAA	3.15 ± 1.2	4.17 ± 0.67	5.77 ± 2.2
CGGACG	1.05 ± 1.1		0.906 ± 0.41
GTGCAA	1.89 ± 1.4	1.25 ± 0.53	1.32 ± 0.22
TCCGAG	2.34 ± 0.033	2.52 ± 1.4	5.01 ± 2.2
CTTTTA	2.68 ± 0.65	2.79 ± 0.91	3.18 ± 1.2
CCGCGC	2.23 ± 0.85	1.53 ± 0.98	1.76 ± 0.15
ATCTAT	3.93 ± 1.4	5.38 ± 1	7.98 ± 3.7
ACCAAG		0.763 ± 0.21	2.7 ± 0.17
TGCTCT	0.944 ± 0.33	1.02 ± 0.37	1.5 ± 0.59
CACTTC	2.93 ± 0.5	3.69 ± 0.85	5.44 ± 2.2
AACTCT	2.76 ± 1.1	3.3 ± 0.76	4.39 ± 1.2
ATCCGC	3.93 ± 0.99	4.36 ± 1.7	6.74 ± 2.5
AGCTAC	1.27 ± 0.29	3.3102 ± 0.0027	4.78 ± 1.9
GATTAA	3.21 ± 0.97	3.86 ± 0.81	5.57 ± 2.6
GTATAC	3.66 ± 2.2	4.72 ± 0.97	6.65 ± 2.7
TTGCAC	2.41 ± 1.3	2.27 ± 0.05	3.33 ± 0.78
ATACTT	1.93 ± 1.3	1.97 ± 0.58	2.62 ± 1.1
ATCCTT	3.24 ± 1.5	4.36 ± 0.24	5.37 ± 2.3
CGCATG			1.43 ± 0.34
TCCAGA	3.25 ± 0.89	4.62 ± 0.77	7.93 ± 2.3
GATCAT	2.26 ± 0.96	3.62 ± 0.21	5.17 ± 1.7
